{"source": "PubChem BioAssay (NCI)", "note": "This is part of a sample that, as a whole, favours compounds with a hit. Of some 83,000 tested, about 20% had one in any assay.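 96-well plates, one dose, 48 hours. Percent growth reported; active if below 10.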 Activity calls are given as the source filed them.", "data": [{"system": "MDA-MB-468 breast", "assay": "NCI-60 one-dose screen, 48 h (100 = growth as untreated, 0 = no growth, -100 = all killed)", "conditions": "10 µM unless noted", "values": [{"smiles": "O=c1[nH]c(CN2CCN(c3ccccc3)CC2)nc2c(Br)cc(Br)cc12", "growth": "114% (inactive)"}, {"smiles": "Cn1cc(C2=C(c3coc4cc(Br)ccc34)C(=O)NC2=O)c2ccccc21", "growth": "5.23% (active)"}, {"smiles": "O=C1NC(=O)C(c2ccc(Cl)cc2Cl)N1", "note": "(stereo unspecified)", "growth": "106% (inactive)"}, {"smiles": "Cc1cc(C)c2nc(C)c(C)[n+]([O-])c2c1", "growth": "101% (inactive)"}, {"smiles": "Cc1nn(-c2cc(=O)[nH]c3ccc(Cl)cc23)c(N)c1C#N", "growth": "111% (inactive)"}, {"smiles": "Cc1ccc(NC(=O)c2sc3nc(C)c(C(O)c4ccccc4)cc3c2N)cc1", "note": "(stereo unspecified)", "growth": "18.6% (inactive)"}, {"smiles": "CCN1C(=O)N(CC)C2C1NN=c1s/c(=C3\\C(=O)N(C4CCCC4)c4ccccc43)c(=O)n12", "note": "(stereo unspecified)", "growth": "-43.2% (active)"}, {"smiles": "Cc1cc(C)n(CC(=O)Nc2ccc(-c3nc4ccccc4s3)cc2)n1", "growth": "-3.57% (active)"}, {"smiles": "C=C(C)[C@@H]1CC[C@]2(C#N)CC[C@]3(C)[C@H](CC[C@@H]4[C@@]5(C)CCCNC(C)(C)[C@@H]5CC[C@]43C)[C@@H]12", "growth": "19.3% (inactive)"}, {"smiles": "COc1ccc2[nH]cc(-c3noc(C(=O)c4cn(C)c5ccc(F)cc45)n3)c2c1", "growth": "102% (inactive)"}, {"smiles": "Cc1cccc(Cc2cnc(NC(=O)CCc3ccc(C)o3)s2)c1", "growth": "5% (active)"}, {"smiles": "Cc1ccc(=O)n(-c2ccc(Br)cc2F)c1", "growth": "102% (inactive)"}, {"smiles": "C=C(C)[C@@H]1CC[C@]2(COCCCNCCCN)CC[C@]3(C)[C@H](CC[C@@H]4[C@@]5(C)CC[C@H](O)C(C)(C)[C@@H]5CC[C@]43C)[C@@H]12", "growth": "-81.6% (active)"}, {"smiles": "CCN1CCN(C(=O)[C@@]2(C)CC[C@]3(C)CC[C@]4(C)C(=CC(=O)[C@@H]5[C@@]6(C)CC[C@H](OC7C[C@@H](O)[C@@H](O)C(C)O7)C(C)(C)[C@@H]6CC[C@]54C)[C@@H]3C2)CC1", "note": "(stereo partly specified)", "growth": "16.9% (inactive)"}, {"smiles": "Cc1cccc(NC(=O)c2sc3nc4c(cc3c2N)CN(Cc2ccccc2)CC4)c1C", "growth": "24.4% (inactive)"}, {"smiles": "N#C/C(=C\\N1C(=O)/C(=C/c2cccc([N+](=O)[O-])c2)SC1=S)c1nc2ccccc2s1", "growth": "81.7% (inactive)"}, {"smiles": "COC(=O)C(Cc1ccccc1)n1cc(COc2nc(Cl)nc(Nc3ccc(Cl)cc3)n2)nn1", "note": "(stereo unspecified)", "growth": "69.1% (inactive)"}, {"smiles": "O=c1cc(CP(=O)(O)O)c2cc(O)c(-c3ccccc3)cc2o1", "growth": "99.1% (inactive)"}, {"smiles": "C/C(=C/CCC(C)[C@@H]1CC[C@]2(C)C3=C(CC[C@@]12C)[C@@]1(C)CCC(=O)C(C)(C)[C@@H]1CC3)C(=O)O", "note": "(stereo partly specified)", "growth": "-60.4% (active)"}, {"smiles": "ON1CCCC1", "growth": "108% (inactive)"}, {"smiles": "CCCCNC1=C(OCC)C(=O)c2ccccc2C1=O", "growth": "56.3% (inactive)"}, {"smiles": "C#CCOc1ccc2ncnc(Nc3cccc(NC(=O)C=C)c3)c2c1", "growth": "41.6% (inactive)"}, {"smiles": "Cn1cc(-c2cc(N)n3nc(-c4cn(C)c5ccc(F)cc45)cc3n2)c2cc(F)ccc21", "growth": "12.3% (inactive)"}, {"smiles": "COC(=O)CCC1=C(C)C(C)=N/C1=C\\c1[nH]c(-c2ccc[nH]2)cc1OC", "growth": "35% (inactive)"}, {"smiles": "O=C(NS(=O)(=O)c1ccc2ccccc2c1)n1cc(-c2ccncc2)c(-c2ccc(Cl)c(O)c2)n1", "growth": "78.3% (inactive)"}, {"smiles": "C=CCCCCCCCCC(=O)[O][Sn]([CH2]CCC)([CH2]CCC)[CH2]CCC", "growth": "-85.6% (active)"}, {"smiles": "CC1(C)CC(OCCCC[P+](c2ccccc2)(c2ccccc2)c2ccccc2)CC(C)(C)N1O", "growth": "-44.2% (active)"}, {"smiles": "CN1C(=O)C2(SCC(C(=O)NCc3ccccc3)N2C(=O)C2CCCCC2)c2ccccc21", "note": "(stereo unspecified)", "growth": "98.2% (inactive)"}, {"smiles": "O=C(NCCCl)Nc1nccnc1OCc1ccc(F)cc1", "growth": "102% (inactive)"}, {"smiles": "CN(C)CCn1c2ccc(N)cc2c2nc3ccccc3nc21", "growth": "23.7% (inactive)"}, {"smiles": "COc1cccc(-c2nn(-c3ccccc3)cc2-c2ccnc(NCCNS(=O)(=O)c3ccccc3)c2)c1", "growth": "14.5% (inactive)"}, {"smiles": "C[C@H](C(=O)N(CCc1ccc(Cl)c(Cl)c1)Cc1cncs1)[C@@H]1CC[C@H](C[C@H](C)n2cc(CN3CCC(c4ccc(Cl)cc4)CC3)nn2)O1", "growth": "90.3% (inactive)"}, {"smiles": "O=C(c1ccc(-c2nc(CSc3nc4ccccc4s3)no2)cc1)N1CCSCC1", "growth": "4.1% (active)"}, {"smiles": "Cc1ccc(Nc2nccc(N(C)c3ccc4c(C)n(C)nc4c3)n2)cc1S(N)(=O)=O", "growth": "34.1% (inactive)"}, {"smiles": "CN1CCN(Cc2ccc(NC(=O)c3cncc(C#Cc4cnc5ccc(OCC6COC6)nn45)c3)cc2C(F)(F)F)CC1", "growth": "-60.7% (active)"}, {"smiles": "Cc1cc(C=O)c(C)c2c1[nH]c1ccccc12", "growth": "68.1% (inactive)"}]}]}
